Experimental findings from PubChem BioAssay (NCATS) are described below.

Results filed as inconclusive are left out. Values without a mark were called inactive. Calls come from the whole dose curve; as a rule, active = well fitted inhibition curve with a large enough effect; inconclusive = small, poorly fitted or top-dose-only effect; inactive = flat fitted curve, though single readings scatter. Square brackets hold non-standard residues; d marks the D form. Peptide text beside a SMILES is read from it. ξ: configuration not given here. ξTyr(βOH) = NC(C(=O)O)C(O)c1ccc(O)cc1

The assay deals with Aldehyde dehydrogenase, mitochondrial (Homo sapiens) (UniProt P05091). Description: qHTS for Inhibitors of the Aldehyde Dehydrogenase Family (ALDH2) Primary screen (AID 2061308).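 Note: plate controls were vehicle for no effect and reference inhibitor for full effect; nearly all actives have a fitted effect of over 55% in size.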 The settings on record: ALDH2 enzyme inhibition qHTS, 1536-well; series mostly up to 56 µM; activity change, negative = inhibition: at the top concentration. A general note: Quantitative high-throughput screening tests each substance at several concentrations.
For the compound `CCN(CCN(C)C)C(=O)CNCc1cc(C(N)=O)ccn1`, the “activity change, negative = inhibition” value is -6%.

Turning to `COc1cc(/C=C/C(=O)OC2CC(C)=C(C(=O)O)/C2=C/CO[C@@H]2O[C@H](CO)[C@@H](O)[C@H](O)[C@H]2O)ccc1O` (stereo not given in full), the “activity change, negative = inhibition” value is -8.71% [at 28 µM].

On to `CN1CCN(C(c2ccccc2)c2ccccc2)CC1`, for which the “activity change, negative = inhibition” value is -21%.

As for `CC1(C)O[C@H]2CC(=O)OC[C@@]23C1=C(O)C(=O)[C@]1(C)C3CC[C@@]2(C)[C@H](c3ccoc3)OC(=O)[C@H]3O[C@]321` (stereo not given in full), the “activity change, negative = inhibition” value was 7.82% [at 28 µM].

With `NC(N)=NC(=O)c1cnn(-c2cccc3ncccc23)c1C1CC1`, the “activity change, negative = inhibition” value was -0.293%.

Regarding `O=C(CSc1nc2ccccc2c(=O)n1-c1ccccc1)Nc1ccc2c(c1)CCC2`, the “activity change, negative = inhibition” value is -12.1%.

Consider `CC1(C)CC[C@]2(C(=O)O)CC[C@]3(C)C(=CCC4[C@@]5(C)CC[C@H](O)C(C)(C)C5CC[C@]43C)C2C1` (stereo not given in full), for which the “activity change, negative = inhibition” value is 7.3% [at 28 µM].

Take `CC1(C)CC[C@]2(C(=O)O[C@@H]3O[C@H](CO)[C@@H](O)[C@H](O)[C@H]3O)CC[C@]3(C)C(=CCC4[C@@]5(C)CC[C@H](O[C@@H]6O[C@H](C(=O)O)[C@@H](O[C@@H]7O[C@H](CO)[C@@H](O)[C@H](O)[C@H]7O)[C@H](O)[C@H]6O)C(C)(C)C5CC[C@]43C)C2C1` (stereo not given in full): the “activity change, negative = inhibition” value was -1.72% [at 16.9 µM].

With `C[C@@]12C(=O)N(c3ccc(C(=O)Nc4cccc5cccnc45)cc3)C(=O)[C@@H]1[C@@H]1C=C[C@H]2C1`, the “activity change, negative = inhibition” value is -0.568%.

As for `COC1=CC(=O)C=C(C)C12Oc1c(Cl)c(OC)cc(OC)c1C2=O` (stereo not given), the “activity change, negative = inhibition” value was -5.97%.

As to `O=C1CCC=CC1(O)C(=O)OCc1ccccc1O[C@@H]1O[C@H](CO)[C@@H](O)[C@H](O)[C@H]1O` (stereo not given in full), the “activity change, negative = inhibition” value was -0.898% [at 28 µM].

For `O=C(O)c1ccnc(-c2cc(C(=O)NCCc3ccccc3)ccn2)c1`, the “activity change, negative = inhibition” value was -8.99%.

With `O=C(c1ccccc1)c1c(O)cc(O)cc1O[C@@H]1O[C@H](CO)[C@@H](O)[C@H](O)[C@H]1O`, the “activity change, negative = inhibition” value was -21.3%.

In the case of `C[C@@H]1CN(Cc2ccccc2)C[C@H]1c1nc2c(cnn2C2CCOCC2)c(=O)[nH]1`, the “activity change, negative = inhibition” value is 1.91%.

For `COC(=O)C(C)C1CCC2(C)C(=O)C=CC(C)(O)C2C1O` (stereo not given), the “activity change, negative = inhibition” value was 9.57%.

Regarding `CC(=O)O[C@H]1C[C@H](OC(C)=O)[C@]2(C)[C@H](CC[C@@]34O[C@@H]3C3=C(C)C(=O)O[C@@H]3C[C@H]42)C1(C)C`, the “activity change, negative = inhibition” value was -1.76% [at 28 µM].

For the compound `C[C@@H](c1ccccc1)N(C(N)=NC#N)c1cccc2ncccc12`, the “activity change, negative = inhibition” value is 1%.

On to `CC(=O)OCC(=O)Nc1cc(C#N)cc(NC(=O)COC(C)=O)c1Cl`, for which the “activity change, negative = inhibition” value was 0.779%.

Consider `CC(C)C1NC(=O)CNC(=O)C2CCCN2C(=O)C(Cc2c[nH]c3ccccc23)NC(=O)CNC(=O)C(C(O)c2ccc(O)cc2)NC(=O)CNC1=O` (stereo not given) (cyclo(G[ξTyr(βOH)]GWPGV); configuration not given here), for which the “activity change, negative = inhibition” value was -0.0859% [at 16.9 µM].

In the case of `CC1(CO)CCCC2(C)C1C(OC(=O)c1ccccc1)CC1C(=O)OCC12O` (stereo not given), the “activity change, negative = inhibition” value was -0.157%.

Consider `CC1(C)CC[C@]2(C(=O)O)CC[C@]3(C)C(=CCC4[C@@]5(C)CC[C@H](O[C@H]6O[C@H](C(=O)O)[C@@H](O)[C@H](O[C@@H]7O[C@H](CO)[C@H](O)[C@H](O)[C@H]7O)[C@H]6O)C(C)(C)C5CC[C@]43C)[C@@H]2C1` (stereo not given in full), for which the “activity change, negative = inhibition” value is -11.1% [at 16.9 µM].

Consider `CC1=C2C(=O)C=C(CO)C2C2OC(=O)C(CS(=O)(=O)O)C2C(OC(=O)Cc2ccc(O)cc2)C1` (stereo not given), for which the “activity change, negative = inhibition” value was -21.6% [at 28 µM].

Regarding `COC(=O)C1=CO[C@@H](O[C@@H]2O[C@H](CO)[C@@H](O)[C@H](O)[C@H]2O)[C@H]2[C@@H]1[C@H](O)C[C@]2(C)O`, the “activity change, negative = inhibition” value was 8.83% [at 28 µM].

As for `C=C1C(=O)OC[C@H]2C(C(=O)O)=CC3CC(C)(C)C[C@@]132` (stereo not given in full), the “activity change, negative = inhibition” value is -23%.

As for `COc1c(O[C@@H]2O[C@H](CO)[C@@H](O)[C@H](O)[C@H]2O)c(CCC(=O)O)cc2ccoc12`, the “activity change, negative = inhibition” value was -6.71%.

`CC1CCC2C(C)(C)C(O)CCC2(C)C12Cc1c(O)cc3c(c1O2)CN(C(CCC(N)=O)C(=O)O)C3=O` (stereo not given): the “activity change, negative = inhibition” value was -4.83% [at 28 µM].

As for `COc1ccccc1-c1c[nH]c2ncc(-c3cncc(C(=O)N(C)C)c3)cc12`, the “activity change, negative = inhibition” value is 1.2%.

In the case of `COc1ccc(/C=C/C(=O)O[C@@H]2[C@@H](O[C@@H]3O[C@H](CO)[C@@H](O)[C@H](O)[C@H]3O)[C@@H](O)[C@H](O[C@H]3C4C=CO[C@@H](O[C@@H]5O[C@H](CO)[C@@H](O)[C@H](O)[C@H]5O)C4[C@@]4(CO)O[C@@H]34)O[C@H]2C)cc1` (stereo not given in full), the “activity change, negative = inhibition” value is 14.4% [at 16.9 µM].

On to `COc1ccnc2[nH]cc(C(=O)C(=O)N3CCN(C(=O)c4ccccc4)CC3C)c12` (stereo not given), for which the “activity change, negative = inhibition” value is -5.9%.

For `CC(=O)c1c(C)cc(O[C@@H]2O[C@H](CO)[C@@H](O)[C@H](O)[C@H]2O)cc1O`, the “activity change, negative = inhibition” value is 4.16%.

For the compound `CC(CCC1C(C(=O)O)=CC(=O)CC1(C)C)O[C@@H]1O[C@H](CO)[C@@H](O)[C@H](O)[C@H]1O` (stereo not given in full), the “activity change, negative = inhibition” value is 8.61%.

Turning to `CC1=C2CC(O)(C(C)(C)O)C(O[C@@H]3O[C@H](CO)[C@@H](O)[C@H](O)[C@H]3O)CC(C)C2CC1=O` (stereo not given in full), the “activity change, negative = inhibition” value is 5.08% [at 28 µM].

For the compound `CCCC(=O)Nc1cccc(NC(=O)c2ccccc2Br)c1`, the “activity change, negative = inhibition” value is -2.76%.

Regarding `O=C(c1ccc(Cl)cc1)N1CCN(c2ccnc3cc(Cl)ccc23)CC1`, the “activity change, negative = inhibition” value was -4.15%.

As for `COC(=O)[C@H](Cc1ccc([N+](=O)[O-])cc1)NC(=O)c1cccc2ccccc12`, the “activity change, negative = inhibition” value is 1.94%.

`C/C=C1\[C@H](O[C@@H]2O[C@H](CO)[C@@H](O)[C@H](O)[C@H]2O)OC=C(C(=O)O)[C@H]1CC(=O)OCCc1ccc(O)cc1`: the “activity change, negative = inhibition” value is 10.8% [at 28 µM].

As to `Cc1cc(CNC(=O)c2cc(C(=O)NCc3ccc(F)c(C)c3)ncn2)ccc1F`, the “activity change, negative = inhibition” value is -3.28%.

`COC1CC(O[C@H]2CC[C@@]3(C)C(=CC[C@]4(O)C3[C@H](O)[C@@H](O)[C@]3(C)[C@@H]([C@H](C)O)CC[C@@]34O)C2)OC(C)C1OC1CC(OC)C(OC2CC(OC)C(OC3OC(C)C(OC4OC(CO)C(O)C(O)C4O)C(OC)C3O)C(C)O2)C(C)O1` (stereo not given in full): the “activity change, negative = inhibition” value is -2.4% [at 16.9 µM].

For the compound `COc1ccc(/C=C/C(=O)O[C@H]2[C@@H]3C=CO[C@@H](O[C@@H]4O[C@H](CO)[C@@H](O)[C@H](O)[C@H]4O)[C@@H]3[C@@]3(CO)O[C@@H]23)cc1O`, the “activity change, negative = inhibition” value was 0.868% [at 28 µM].

Regarding `NC[C@H]1CCC[C@@H](CNC(=O)[C@@H](Cc2c[nH]c3ccccc23)NC(=O)N2CCC3(C=Cc4ccccc43)CC2)C1`, the “activity change, negative = inhibition” value is 14.2%.
